# From PubChem BioAssay
# Sm TGR inh: S. mansoni TGR enzyme inhibition | Q962Y6 | AID 485364 | Potency, µM (top dose mostly 114 µM), for inactives: top-dose activity change, negative = inhibition, actives largely listed as inhibitors | purified TGR, DTNB reduction, TNB absorbance 405 nm | 360,000 tested, 3% active; further: potency means the concentration at half of the fitted maximal effect; nearly all actives have a fitted effect of over 60% in size
#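 First, TGR (20 nM dispensed) and NADPH were mixed with compound. Second, a 15 min room-temperature incubation followed. Third, further NADPH and then DTNB were added to start the reaction. Finally, TNB absorbance was monitored kinetically.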
# HCMV antiviral: blocks human cytomegalovirus replication | HFF cells, HCMV-luciferase reporter, 72 h; hits give low values | 410,000 tested, 4.5% active | AID 1259415 | activity change, negative = inhibition, % at 57.5 µM; in the data active means activity change below about -60%; inconclusive means no clear call, values can overlap the other calls; inactive means above about -39%
#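 Cell-based, HFFs, 1000 cells/well, 16 h 37C; cpds in DMSO + HCMV-luc, MOI 1 PFU/cell; 72 h 37C; OneGlo luminescence after 5 min RT; norm. to buffer vs Salinomycin 10uM.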
# FMDV inh: antivirals against foot and mouth disease virus. 410,000 tested, 1.2% active. Potency, µM (top dose mostly 57.9 µM), inactives show at the top dose activity change, negative = inhibition, most hits filed as inhibitors. FMDV antiviral cell-based qHTS. AID 1159524; calls by dose curve; tested in HEK293T cells; further: read-out not given here; potency means the concentration at half of the fitted maximal effect; nearly all actives have a fitted effect of over 45% in size
# Giardia FBPA inh: Giardia lamblia aldolase inhibition. A8B2U2. purified Giardia FBPA. Potency, µM (series often up to 59.6 µM), for inactives: at the top dose activity, negative = inhibition, most hits filed as inhibitors. 290,000 tested, 0.71% active; further: potency means the concentration at half of the fitted maximal effect; nearly all actives have a fitted effect of over 55% in size
# Target sequence (A8B2U2 whole entry, looked up): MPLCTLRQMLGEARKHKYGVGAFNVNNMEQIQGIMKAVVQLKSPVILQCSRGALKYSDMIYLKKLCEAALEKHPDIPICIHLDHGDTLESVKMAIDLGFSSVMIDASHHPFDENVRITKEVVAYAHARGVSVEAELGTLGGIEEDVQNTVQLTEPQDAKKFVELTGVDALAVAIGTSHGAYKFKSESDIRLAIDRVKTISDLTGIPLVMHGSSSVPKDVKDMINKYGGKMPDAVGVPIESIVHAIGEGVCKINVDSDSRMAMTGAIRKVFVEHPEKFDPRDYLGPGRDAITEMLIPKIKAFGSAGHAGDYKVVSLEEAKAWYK
#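 40 nM FBPA preincubated 10 min at RT with compound (up to 57.5 uM final), then substrate plus GAPDH/TPI/NAD/arsenate coupling and diaphorase/resazurin added. Fluorescence read after 20 min at RT, 525/598 nm.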
# Tb PYK inh: blocks Trypanosoma brucei pyruvate kinase. TbPYK enzyme, Kinase-Glo Plus ATP luminescence, 45 min. Potency, µM (titrated, usually from 76.8 µM), without a hit: top-dose activity, negative = inhibition, hits mostly inhibitors. AID 624173. 410,000 tested, 0.12% active. Q57TT1; further: potency means the concentration at half of the fitted maximal effect; nearly all actives have a fitted effect of over 50% in size
#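 In this concentration-response screen, enzyme-free wells defined baseline while DMSO plates tracked drift. Each reaction combined TbPYK, substrate, compound and 130 uM ADP for 45 min at room temperature. Kinase-Glo Plus luminescence gave the signal.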
# RE007 growth inh: less growth of the S. pombe RE007 Vpr strain; S. pombe RE007 Vpr strain, BacTiter-Glo ATP luminescence, 24 h; Potency, µM (series often up to 92.2 µM), inactives show top-dose activity change, negative = less growth, usual class: inhibitors; 360,000 tested, 0.21% active; AID 651644; active means well fitted falling curve with a large enough effect; inconclusive means small, poorly fitted or top-dose-only effect; inactive means no such curve, though single readings can be large or run the other way; further: potency means the concentration at half of the fitted maximal effect; nearly all actives have a fitted effect of over 50% in size
#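 Fission yeast strain RE007, carrying one chromosomally integrated HIV-1 vpr copy, was seeded at OD 0.01 in PMG+AL medium with 23 nL pinned compound. After 24 h at 30 °C and 99% humidity, viability was read by BacTiter-Glo luminescence.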
# The depositor's hits bear a star; ? = inconclusive; · = not tested or not shown; ! = not active in a repeat; [ ] = dose if it differs, or a comment. Hits are enriched below; roughly 7.7% of the tested compounds scored in any of these assays. Unless noted, the call rests on the fitted dose curve; in most records, active means well fitted curve in the direction sought with a large enough effect; inconclusive means small, poorly fitted or top-dose-only effect, or another doubt; inactive means no such curve, though single readings can be large; an effect the other way counts as inactive or inconclusive. On the % scale 0 is the no-effect control and ±100 the full control effect.
SMILES,Sm TGR inh,HCMV antiviral,FMDV inh,Giardia FBPA inh,Tb PYK inh,RE007 growth inh
CCOC(=O)Cn1c(=O)n(-c2ccc(Cl)cc2)c2nc(-c3ccc(Cl)cc3)nc(C(N)=O)c21,-4%,-5,-17%,·,1%,·
O=C(c1sccc1Br)N1CCN(Cc2ccc3c(c2)OCO3)CC1,-4%,-63*,-27%,1%,-15%,6%
O=C(C1CCN(Cc2ccccc2O)CC1)N1CCN(Cc2ccc3c(c2)OCO3)CC1,-16%,-65*,-21%,?,-9%,-27%
CCOc1cc(N)c(Cl)cc1C(=O)NCC1CN(Cc2ccc(F)cc2)CCO1 (stereo unspecified),·,-66*!,-14%,-13%,-1%,1%[18.4 µM]
COc1ccc(CN2CCN(C(=O)CCC(=O)Nc3nnc(C4CCCCC4)s3)CC2)cc1F,-12%,-73*,?,·,2%,8%
Cn1c(=O)n(Cc2ccc(Cl)cc2)c(=O)c2c1nc1n2CCN1Cc1ccco1,-2%,-86*,?,7%,4%,3%
CC(C)c1ccc(NC(=O)C2CCC(CNS(=O)(=O)c3ccc4c(c3)CCCC(=O)N4)CC2)cc1 (stereo unspecified),-2%,-25,25µM*,·,1%,·
Cn1nc([N+](=O)[O-])nc1Sc1ccc(Cl)cc1,?,-25,-26%,-5%,-2%,-17%
CCOc1cccc(-c2c(C(=O)N/N=C(\C)c3ccncc3)nnn2-c2nonc2N)c1,1%,-30,-12%,·,2%,2%
CCc1c(C)nc2ncnn2c1NCCc1ccc(OC)c(OC)c1,-7%,-73*,?,0%,-9%,-8%
COc1cccc(C2=C(C(C)=O)Sc3nnc(C4CCCCC4)n3N2C(C)=O)c1,0%,-73*,0%,·,5%,·
Cc1cc(Br)ccc1NC(=O)c1sc2nc3n(c(=O)c2c1C)CCCC3,22µM*,-33,21%,·,1%,·
Nc1nccc(/C=C/c2c(Cl)cccc2Cl)n1,21%,-14,-2%,-5%,-1%,-2%
CC(=O)N1CCC[C@H]1C(=O)NCC1Cc2cc(C)cc(-c3ccc(Cl)cc3)c2O1 (stereo partly specified),·,·,-4%,·,·,·
O=C(CN1CCN(CC(=O)c2ccc(F)cc2)CC1)Nc1ccccc1Cl,14µM*,-27,16%,-8%,-16%,9%
O=C(NC1CCCC1)c1ccc2c(=O)n(Cc3ccccc3)c(SCc3ccc([N+](=O)[O-])cc3)nc2c1,-7%,-16,-7%,·,2%,·
COc1ccc(C2NC(=O)C(C#N)=C(S)N2c2ccc(C)cc2)cc1OC (stereo unspecified),2%,-65*,14%,?,-4%,5%
COCCNC(=O)c1ccc(C2SCC(=O)N2Cc2ccco2)cc1 (stereo unspecified),22µM*,0,-5%,-5%,-17%,-5%
CSC1=NCCN1S(=O)(=O)c1ccccc1,5%,18,3%,-1%,-5%,88%
COc1cc(-c2ccc(C)cc2)cc2c1OCCN(C(=O)CCn1ccc(C)n1)C2,·,·,-16%,·,·,·
CCOC1=C2CN(S(=O)(=O)c3ccc(C)cc3)[C@H](c3ccc(CC)cc3)C[C@@H]2N(S(=O)(=O)c2ccc(C)cc2)[C@H](c2ccccc2)C1,·,-73*,-24%,·,8%,2%
O=C(Nc1ccc2oc(-c3cccnc3)nc2c1)c1ccc(-c2ccccc2)o1,35µM*,-73*,35µM*,·,2%,·
CC(=O)c1ccc(NS(=O)(=O)c2c(C)cc(C)cc2C)cc1,·,?,68%,-13%,3%,0%
COc1ccc(Cl)cc1NS(=O)(=O)c1cccc(C(=O)NCC(c2ccco2)N(C)C)c1 (stereo unspecified),13µM*,35,28%,·,-3%,-6%
COCCNC(=O)/C(C#N)=C/c1ccc(C)o1,-24%,-25,13%,-1%,-6%,-13%
SMILES,Sm TGR inh,HCMV antiviral,FMDV inh,Giardia FBPA inh,Tb PYK inh,RE007 growth inh
COc1cc(OC)cc(C(=O)N[C@H](C(=O)OCC(=O)Nc2ccc(F)c(F)c2F)C(C)C)c1,0%,34,2%,0%,-17%,0%
O=C(NCC(c1ccccc1)c1ccccc1)c1nn(-c2ccccc2F)nc1CO,3%,-35,10µM*,·,3%,·
Cn1cc(S(=O)(=O)c2ccc(Cl)cc2)c(=O)c2cc(F)c(N3CCCC3)cc21,2%,-7,-12%,·,2%,·
COCCOC(=O)c1nccnc1C(=O)Nc1ccc(S(=O)(=O)N2CCOCC2)cc1,3%,-34,-23%,9%,-8%,1%
CCOC(=O)c1ccc(NC(=O)Cn2nc3c4ccccc4n(Cc4cccc(F)c4)cc-3c2=O)cc1,29%,5,-11%,·,3%,·
O=C(Nc1ccc2c(c1)nc1n2CCSC1)c1ccco1,14µM*,127,-52%,-21%,-5%,-6%
O=C(Nc1nc2n(n1)C(c1ccccc1)C=C(c1ccccc1)N2)c1ccco1 (stereo unspecified),1.8µM*,-2,-5%,2%,-9%,-5%
Fc1ccc(-n2ncc3c(N4CCCCCC4)ncnc32)cc1,-3%,-3,?,·,-11%,·
COc1ccc(Cn2c(/C=C/c3ccccc3)nc3ccccc32)cc1,-22%,41,11%,-21%,2%,-20%
CCS(=O)(=O)c1ncc(Cl)c(C(=O)Nc2ccc(S(=O)(=O)N(C)c3ccccc3)cc2)n1,0.5µM*,-101*,22µM*,1%,7%,5%
COc1ccc(OC)c(S(=O)(=O)NCC(c2cccs2)S(=O)(=O)c2ccc(F)cc2)c1 (stereo unspecified),0.32µM*,?,12%,·,2%,·
Cc1ccc(NC(=O)Cn2c(O)c(N=NC(=O)c3cc4ccccc4cc3O)c3ccccc32)cc1,-5%,-101*,-28%,-17%,6%,2%
CCCN(CCC)C(=O)CC(c1ccc(F)cc1)c1ccco1 (stereo unspecified),11µM*,5,-23%,0%,-6%,4%
CN(C)CCNc1ccc2ncn3c4ccc(O)cc4c(=O)c1c23,·,-93*,?,·,4%,-3%
CC(=O)OCC1OC(n2ccc3ccccc32)C(OC(C)=O)C(OC(C)=O)C1OC(C)=O (stereo unspecified),2%,-5,-21%,2%,-1%,-1%
CC1CCN(c2ccccc2NC(=O)c2ccc([N+](=O)[O-])o2)CC1,-5%,-10,-2%,·,-1%,-13%
Cc1ccccc1NC(=O)Cn1nnc(C(=O)NCc2ccco2)c1N,-8%,-31,1%,1%,-9%,-3%
O=C(CCl)N1c2ccccc2Sc2ccc3ccccc3c21,·,·,32µM*,·,0%,-12%
CO/N=C(/CS(=O)(=O)c1ccc(C)cc1)c1ccc(OC)cc1,40µM*,88,-7%,?,-7%,-11%
